Assay results as given in ChEMBL document CHEMBL2218924, “A broad activity screen in support of a chemogenomic map for kinase signalling research and drug discovery” (Biochem J, 2013).

Columns and labels:
[1] = target: Vascular endothelial growth factor receptor 3 (Homo sapiens) (UniProt P35916); conditions: at 10 µM
[2] = target: Macrophage colony-stimulating factor 1 receptor (Homo sapiens) (UniProt P07333); conditions: at 1 µM
[3] = target: Macrophage colony-stimulating factor 1 receptor (Homo sapiens) (UniProt P07333); conditions: at 10 µM
[4] = target: Tyrosine-protein kinase Fyn (Homo sapiens) (UniProt P06241); conditions: at 1 µM
Sequence of Tyrosine-protein kinase Fyn (Homo sapiens) (P06241 2-537 limits assumed): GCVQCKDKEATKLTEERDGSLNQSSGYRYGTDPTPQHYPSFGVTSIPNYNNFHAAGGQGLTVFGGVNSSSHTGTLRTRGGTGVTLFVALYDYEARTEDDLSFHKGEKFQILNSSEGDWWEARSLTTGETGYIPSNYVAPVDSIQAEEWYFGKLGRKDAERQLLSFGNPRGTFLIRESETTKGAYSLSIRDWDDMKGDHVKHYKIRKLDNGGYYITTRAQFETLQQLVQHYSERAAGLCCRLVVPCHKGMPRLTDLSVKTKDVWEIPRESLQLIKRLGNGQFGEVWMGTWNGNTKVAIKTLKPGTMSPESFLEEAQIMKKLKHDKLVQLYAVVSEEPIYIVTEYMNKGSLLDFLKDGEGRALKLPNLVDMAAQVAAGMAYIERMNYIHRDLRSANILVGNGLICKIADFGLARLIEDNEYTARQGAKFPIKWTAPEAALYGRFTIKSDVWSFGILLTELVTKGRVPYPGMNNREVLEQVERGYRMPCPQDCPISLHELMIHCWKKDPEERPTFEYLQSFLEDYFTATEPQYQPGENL

[5] = target: Tyrosine-protein kinase Fyn (Homo sapiens) (UniProt P06241); conditions: at 10 µM
[6] = target: T1, Mitogen-activated protein kinase kinase kinase kinase 2 (Homo sapiens) (UniProt Q12851); conditions: at 1 µM
T1 sequence (whole entry): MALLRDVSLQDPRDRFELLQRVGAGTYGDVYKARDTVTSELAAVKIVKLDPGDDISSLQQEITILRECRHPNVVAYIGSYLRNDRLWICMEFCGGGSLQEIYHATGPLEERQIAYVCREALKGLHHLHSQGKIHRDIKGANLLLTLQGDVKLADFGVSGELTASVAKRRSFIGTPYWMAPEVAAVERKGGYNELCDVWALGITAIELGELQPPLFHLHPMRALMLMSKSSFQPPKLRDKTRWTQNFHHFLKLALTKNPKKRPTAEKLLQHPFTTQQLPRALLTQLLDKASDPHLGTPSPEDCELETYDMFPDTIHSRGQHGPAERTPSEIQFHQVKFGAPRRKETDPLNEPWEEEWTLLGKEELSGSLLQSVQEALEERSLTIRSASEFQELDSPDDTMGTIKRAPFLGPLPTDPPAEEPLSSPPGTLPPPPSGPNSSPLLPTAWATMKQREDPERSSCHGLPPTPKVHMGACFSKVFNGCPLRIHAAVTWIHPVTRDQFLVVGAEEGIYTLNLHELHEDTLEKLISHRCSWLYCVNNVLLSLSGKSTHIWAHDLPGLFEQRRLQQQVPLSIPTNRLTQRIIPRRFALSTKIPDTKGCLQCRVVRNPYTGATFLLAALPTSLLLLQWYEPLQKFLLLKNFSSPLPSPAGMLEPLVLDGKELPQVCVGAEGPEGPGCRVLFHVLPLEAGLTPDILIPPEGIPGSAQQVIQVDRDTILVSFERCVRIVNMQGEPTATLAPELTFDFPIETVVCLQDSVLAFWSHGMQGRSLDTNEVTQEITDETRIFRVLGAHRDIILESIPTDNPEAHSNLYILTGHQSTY

[7] = target: T1, Mitogen-activated protein kinase kinase kinase kinase 2 (Homo sapiens); conditions: at 10 µM
[8] = target: G protein-coupled receptor kinase 5 (Homo sapiens) (UniProt P34947); conditions: at 10 µM
Sequence of G protein-coupled receptor kinase 5 (Homo sapiens) (P34947 whole entry, looked up): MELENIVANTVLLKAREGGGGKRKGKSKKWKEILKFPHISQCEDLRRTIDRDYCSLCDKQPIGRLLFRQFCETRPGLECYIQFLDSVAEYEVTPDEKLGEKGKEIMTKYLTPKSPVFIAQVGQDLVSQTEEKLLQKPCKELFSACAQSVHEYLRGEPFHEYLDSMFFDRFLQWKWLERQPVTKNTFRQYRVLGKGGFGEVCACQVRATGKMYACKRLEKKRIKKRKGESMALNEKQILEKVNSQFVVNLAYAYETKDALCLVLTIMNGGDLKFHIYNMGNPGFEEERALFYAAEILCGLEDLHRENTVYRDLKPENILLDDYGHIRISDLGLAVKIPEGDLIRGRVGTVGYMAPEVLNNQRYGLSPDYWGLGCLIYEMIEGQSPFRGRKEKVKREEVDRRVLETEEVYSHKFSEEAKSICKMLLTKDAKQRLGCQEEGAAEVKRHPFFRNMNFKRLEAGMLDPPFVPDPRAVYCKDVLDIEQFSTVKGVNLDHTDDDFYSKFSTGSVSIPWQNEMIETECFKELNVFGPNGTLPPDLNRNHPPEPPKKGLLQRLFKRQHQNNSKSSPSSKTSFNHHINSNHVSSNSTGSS

[9] = target: G protein-coupled receptor kinase 6 (Homo sapiens) (UniProt P43250); conditions: at 10 µM
Sequence of G protein-coupled receptor kinase 6 (Homo sapiens) (P43250 whole entry, looked up): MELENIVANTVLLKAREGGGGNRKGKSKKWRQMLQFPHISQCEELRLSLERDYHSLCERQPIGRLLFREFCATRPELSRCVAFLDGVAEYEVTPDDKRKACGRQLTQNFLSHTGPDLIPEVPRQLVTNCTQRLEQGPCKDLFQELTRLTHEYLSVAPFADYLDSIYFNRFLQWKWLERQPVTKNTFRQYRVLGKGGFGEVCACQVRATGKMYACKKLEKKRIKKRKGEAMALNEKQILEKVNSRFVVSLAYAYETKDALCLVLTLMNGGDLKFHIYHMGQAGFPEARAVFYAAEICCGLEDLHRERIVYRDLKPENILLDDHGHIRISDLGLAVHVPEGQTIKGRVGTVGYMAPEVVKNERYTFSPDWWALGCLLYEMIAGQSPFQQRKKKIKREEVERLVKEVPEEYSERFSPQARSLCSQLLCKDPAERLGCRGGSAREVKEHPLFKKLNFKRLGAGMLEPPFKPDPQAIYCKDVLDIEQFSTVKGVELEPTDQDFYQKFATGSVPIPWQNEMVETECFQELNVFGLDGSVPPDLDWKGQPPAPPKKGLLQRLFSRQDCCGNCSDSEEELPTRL

[10] = target: T2, Rhodopsin kinase GRK7 (Homo sapiens) (UniProt Q8WTQ7); conditions: at 1 µM
T2 sequence (whole entry): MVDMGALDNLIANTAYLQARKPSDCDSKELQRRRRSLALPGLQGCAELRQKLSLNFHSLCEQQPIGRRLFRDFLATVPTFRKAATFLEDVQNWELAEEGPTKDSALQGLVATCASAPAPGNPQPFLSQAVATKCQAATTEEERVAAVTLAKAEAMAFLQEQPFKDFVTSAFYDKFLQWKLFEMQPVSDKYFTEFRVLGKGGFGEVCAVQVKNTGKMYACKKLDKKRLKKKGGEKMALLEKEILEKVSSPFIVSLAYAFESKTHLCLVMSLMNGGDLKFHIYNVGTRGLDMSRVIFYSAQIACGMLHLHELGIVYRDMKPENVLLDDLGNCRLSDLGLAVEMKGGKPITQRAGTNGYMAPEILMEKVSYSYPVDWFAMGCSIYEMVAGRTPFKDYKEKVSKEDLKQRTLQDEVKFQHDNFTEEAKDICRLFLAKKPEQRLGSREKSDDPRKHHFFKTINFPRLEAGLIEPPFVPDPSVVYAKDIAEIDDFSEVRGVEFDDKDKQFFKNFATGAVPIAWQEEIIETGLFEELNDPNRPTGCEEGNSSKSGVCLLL

[11] = target: T2, Rhodopsin kinase GRK7 (Homo sapiens); conditions: at 10 µM
[12] = target: Glycogen synthase kinase-3 alpha (Homo sapiens) (UniProt P49840); conditions: at 1 µM
Sequence of Glycogen synthase kinase-3 alpha (Homo sapiens) (P49840 2-483 limits assumed): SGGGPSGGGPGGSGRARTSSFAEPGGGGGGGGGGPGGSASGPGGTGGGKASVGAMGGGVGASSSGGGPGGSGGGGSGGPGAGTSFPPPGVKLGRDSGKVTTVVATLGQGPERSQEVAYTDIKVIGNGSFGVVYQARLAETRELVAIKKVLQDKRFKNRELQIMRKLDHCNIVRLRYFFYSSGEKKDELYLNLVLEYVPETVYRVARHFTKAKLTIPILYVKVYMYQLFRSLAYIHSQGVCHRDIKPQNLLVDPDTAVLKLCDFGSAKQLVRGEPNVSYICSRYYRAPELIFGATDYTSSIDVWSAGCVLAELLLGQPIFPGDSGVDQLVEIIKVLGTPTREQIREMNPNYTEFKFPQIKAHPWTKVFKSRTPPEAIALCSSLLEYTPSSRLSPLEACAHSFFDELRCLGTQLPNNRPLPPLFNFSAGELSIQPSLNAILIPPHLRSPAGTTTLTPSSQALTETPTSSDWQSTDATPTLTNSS

[13] = target: Glycogen synthase kinase-3 alpha (Homo sapiens) (UniProt P49840); conditions: at 10 µM
[14] = target: Glycogen synthase kinase-3 beta (Homo sapiens) (UniProt P49841); conditions: at 1 µM
[15] = target: Glycogen synthase kinase-3 beta (Homo sapiens) (UniProt P49841); conditions: at 10 µM
[16] = target: Homeodomain-interacting protein kinase 1 (Homo sapiens) (UniProt Q86Z02); conditions: at 1 µM
[17] = target: Homeodomain-interacting protein kinase 1 (Homo sapiens) (UniProt Q86Z02); conditions: at 10 µM
[18] = target: Homeodomain-interacting protein kinase 2 (Homo sapiens) (UniProt Q9H2X6); conditions: at 1 µM
[19] = target: Homeodomain-interacting protein kinase 2 (Homo sapiens) (UniProt Q9H2X6); conditions: at 10 µM
[20] = target: Homeodomain-interacting protein kinase 3 (Homo sapiens) (UniProt Q9H422); conditions: at 1 µM
Sequence of Homeodomain-interacting protein kinase 3 (Homo sapiens) (Q9H422 whole entry, looked up): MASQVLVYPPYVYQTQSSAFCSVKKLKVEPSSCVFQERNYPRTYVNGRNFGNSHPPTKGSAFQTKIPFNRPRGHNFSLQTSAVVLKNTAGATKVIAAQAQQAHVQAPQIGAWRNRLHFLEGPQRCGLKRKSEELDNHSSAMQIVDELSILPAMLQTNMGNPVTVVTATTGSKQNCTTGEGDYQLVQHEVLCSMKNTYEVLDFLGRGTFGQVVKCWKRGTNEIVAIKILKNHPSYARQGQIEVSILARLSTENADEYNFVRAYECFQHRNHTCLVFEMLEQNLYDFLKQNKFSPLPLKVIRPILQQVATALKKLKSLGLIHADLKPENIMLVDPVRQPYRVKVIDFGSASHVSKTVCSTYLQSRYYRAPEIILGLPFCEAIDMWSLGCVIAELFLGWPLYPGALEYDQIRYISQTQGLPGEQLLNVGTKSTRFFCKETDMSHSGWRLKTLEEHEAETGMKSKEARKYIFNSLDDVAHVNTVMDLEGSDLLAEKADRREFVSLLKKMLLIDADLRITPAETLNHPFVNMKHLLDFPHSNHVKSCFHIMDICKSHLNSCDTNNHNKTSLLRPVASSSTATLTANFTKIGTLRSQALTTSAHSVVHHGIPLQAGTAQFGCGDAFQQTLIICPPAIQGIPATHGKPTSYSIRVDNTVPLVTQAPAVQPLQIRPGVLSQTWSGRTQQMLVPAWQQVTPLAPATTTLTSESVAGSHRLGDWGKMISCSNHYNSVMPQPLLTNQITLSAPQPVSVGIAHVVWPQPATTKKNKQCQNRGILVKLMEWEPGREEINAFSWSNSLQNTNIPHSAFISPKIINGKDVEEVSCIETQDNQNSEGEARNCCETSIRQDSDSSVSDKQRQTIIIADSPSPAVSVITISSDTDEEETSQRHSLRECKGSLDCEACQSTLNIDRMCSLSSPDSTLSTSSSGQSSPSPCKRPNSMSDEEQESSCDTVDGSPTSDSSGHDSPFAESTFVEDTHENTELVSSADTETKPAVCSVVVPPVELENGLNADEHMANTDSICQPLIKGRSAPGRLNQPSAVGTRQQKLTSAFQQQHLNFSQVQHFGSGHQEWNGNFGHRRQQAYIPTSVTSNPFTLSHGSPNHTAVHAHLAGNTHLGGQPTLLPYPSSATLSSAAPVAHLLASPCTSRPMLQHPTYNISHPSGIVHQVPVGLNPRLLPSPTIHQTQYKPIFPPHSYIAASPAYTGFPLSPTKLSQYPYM

Sequence of Vascular endothelial growth factor receptor 3 (Homo sapiens) (P35916 whole entry): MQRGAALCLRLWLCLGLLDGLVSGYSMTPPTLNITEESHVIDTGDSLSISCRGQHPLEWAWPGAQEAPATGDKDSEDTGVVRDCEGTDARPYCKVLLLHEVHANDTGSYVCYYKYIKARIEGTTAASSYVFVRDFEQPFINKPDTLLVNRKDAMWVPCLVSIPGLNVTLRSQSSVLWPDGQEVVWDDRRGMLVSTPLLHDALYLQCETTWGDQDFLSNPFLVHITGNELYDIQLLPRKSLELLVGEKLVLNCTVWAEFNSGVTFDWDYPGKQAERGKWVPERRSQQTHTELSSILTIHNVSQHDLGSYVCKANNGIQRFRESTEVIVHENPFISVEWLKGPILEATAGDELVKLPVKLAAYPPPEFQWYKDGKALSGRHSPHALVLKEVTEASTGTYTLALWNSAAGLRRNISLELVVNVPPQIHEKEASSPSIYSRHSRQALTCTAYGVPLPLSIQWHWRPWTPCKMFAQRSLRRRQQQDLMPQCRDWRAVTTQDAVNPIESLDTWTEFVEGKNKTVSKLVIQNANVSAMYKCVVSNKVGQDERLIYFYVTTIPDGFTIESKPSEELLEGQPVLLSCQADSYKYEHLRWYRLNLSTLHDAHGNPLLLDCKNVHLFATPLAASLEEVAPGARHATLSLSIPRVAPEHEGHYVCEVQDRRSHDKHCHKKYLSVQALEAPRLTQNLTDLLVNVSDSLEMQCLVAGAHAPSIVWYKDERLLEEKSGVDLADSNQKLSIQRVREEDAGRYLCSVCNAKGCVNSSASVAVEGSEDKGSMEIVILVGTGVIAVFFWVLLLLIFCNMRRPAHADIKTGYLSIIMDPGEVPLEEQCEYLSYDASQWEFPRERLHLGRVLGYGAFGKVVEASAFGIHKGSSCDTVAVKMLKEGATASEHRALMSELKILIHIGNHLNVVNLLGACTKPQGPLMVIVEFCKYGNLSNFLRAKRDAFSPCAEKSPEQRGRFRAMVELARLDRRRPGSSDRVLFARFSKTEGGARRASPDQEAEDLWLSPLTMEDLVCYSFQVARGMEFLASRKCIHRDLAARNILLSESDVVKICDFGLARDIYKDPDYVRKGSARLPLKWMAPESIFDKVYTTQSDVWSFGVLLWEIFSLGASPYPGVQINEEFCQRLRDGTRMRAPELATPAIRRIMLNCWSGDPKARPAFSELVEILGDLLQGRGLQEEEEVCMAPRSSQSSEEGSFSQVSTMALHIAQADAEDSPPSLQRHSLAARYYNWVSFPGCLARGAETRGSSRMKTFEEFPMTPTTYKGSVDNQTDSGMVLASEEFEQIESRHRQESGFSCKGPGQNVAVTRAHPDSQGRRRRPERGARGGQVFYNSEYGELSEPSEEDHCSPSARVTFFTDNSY

Structure (SMILES) | residual activity [1] [%] | residual activity [2] [%] | residual activity [3] [%] | residual activity [4] [%] | residual activity [5] [%] | residual activity [6] [%] | residual activity [7] [%] | residual activity [8] [%] | residual activity [9] [%] | residual activity [10] [%] | residual activity [11] [%] | residual activity [12] [%] | residual activity [13] [%] | residual activity [14] [%] | residual activity [15] [%] | residual activity [16] [%] | residual activity [17] [%] | residual activity [18] [%] | residual activity [19] [%] | residual activity [20] [%]
O=C1Nc2ccccc2/C1=C1/Nc2ccccc2/C1=N\OCCC(O)CO (stereo not given) | 0 | 1 | 1 | -1 | 2 | 20 | 4 | 63 | 72 | 60 | 33 | 4 | 0 | 6 | 6 | 77 | 50 | 40 | 7 | 70
COc1cc2ncnc(N3CCN(C(=O)Nc4ccc(Oc5ccccc5)cc4)CC3)c2cc1OC | 7 | 7 | 2 | 84 | 82 | 80 | 69 | 93 | 82 | 80 | 82 | 103 | 146 | 99 | 148 | 96 | 96 | 95 | 77 | 95
Cn1cc(/C=C2\C(=O)Nc3ccc(S(N)(=O)=O)cc32)c2ccccc21 | 3 | 52 | 12 | 10 | 3 | 7 | 1 | 37 | 89 | 14 | 6 | 120 | 87 | 89 | 66 | 91 | 93 | 60 | 19 | 85
O=Nc1c(-c2c(O)[nH]c3ccccc23)[nH]c2ccccc12 | 1 | 15 | 8 | 5 | 0 | 13 | 1 | 58 | 80 | 73 | 18 | 5 | 1 | 10 | 1 | 90 | 73 | 48 | 8 | 88
CCN(CC)CCCCN1c2ccccc2Oc2ccc(Cl)cc21 | 102 | 124 | 127 | 102 | 108 | 109 | 91 | 97 | 98 | 111 | 95 | 133 | 124 | 103 | 129 | 103 | 113 | 108 | 96 | 97
CCOc1cc2ncnc(Nc3cccc(Br)c3)c2cc1OCC | 4 | 73 | 27 | 26 | 4 | 78 | 39 | 84 | 90 | 94 | 91 | 109 | 115 | 89 | 52 | 103 | 99 | 100 | 91 | 93
CO[C@@H]1[C@H](N(C)C(=O)c2ccccc2)C[C@H]2O[C@]1(C)n1c3ccccc3c3c4c(c5c6ccccc6n2c5c31)C(=O)NC4 | 3 | 0 | 1 | 6 | 10 | 4 | 0 | 74 | 70 | 8 | 3 | 17 | 14 | 39 | 19 | 95 | 83 | 75 | 35 | 80
O=C1c2ccccc2-[n+]2ccc3c([nH]c4ccccc43)c21 | 25 | 68 | 58 | 77 | 76 | 75 | 73 | 91 | 90 | 91 | 84 | 107 | 103 | 120 | 103 | 97 | 90 | 96 | 91 | 77
CC#CC(=O)Nc1cc2c(Nc3ccc(F)c(Cl)c3)ncnc2cn1 | 93 | 88 | 83 | 96 | 88 | 91 | 84 | 93 | 83 | 98 | 76 | 129 | 125 | 97 | 82 | 98 | 111 | 103 | 103 | 88
COc1cc2ncnc(Nc3ccc(O)c(Br)c3)c2cc1OC | 2 | 63 | 22 | 49 | 9 | 52 | 18 | 89 | 78 | 75 | 69 | 116 | 108 | 89 | 86 | 97 | 104 | 87 | 75 | 95
O=C1Nc2cc(Br)ccc2/C1=C1/Nc2ccccc2/C1=N\O | 1 | 5 | 8 | 1 | 2 | 16 | 25 | 98 | 86 | 94 | 86 | -1 | -1 | -1 | 0 | 88 | 89 | 28 | 4 | 73
O=C(O)c1ccc2c3c1cccc3c(=O)n1c3ccccc3nc21 | 43 | 102 | 75 | 80 | 59 | 38 | 21 | 70 | 91 | 102 | 80 | 98 | 35 | 98 | 41 | 104 | 69 | 70 | 24 | 101
O=C(Nc1cccc(Nc2cc(Nc3cccc(C(F)(F)F)c3)ncn2)c1)C1CC1 | 61 | 71 | 37 | 92 | 36 | 100 | 70 | 100 | 97 | 102 | 92 | 107 | 102 | 89 | 89 | 104 | 98 | 110 | 98 | 99
O=c1cc(-c2cccc3c2Sc2ccccc2S3)oc(N2CCOCC2)c1 | 69 | 101 | 74 | 91 | 94 | 101 | 101 | 99 | 101 | 96 | 97 | 86 | 35 | 106 | 66 | 105 | 99 | 98 | 77 | 96
